# Many of the other results were omitted from the sample, so hits are more common in it than they were.
# Tg IFNy HTS = T. gondii growth inhibition with IFN-gamma, primary screen, cell-based | Toxoplasma gondii growth in IFN-gamma-treated host cells; hits give low values | activity change, negative = inhibition, % (concentration not given with the values) | hit rate 3.8% among 69,000 | AID 1259416, 2018; in the data active = activity change below about -70%, passing the limit was not always enough;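 also: host cells are HeLa cells infected with Toxoplasma gondii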
# * hit, by the source's call; ! = not active in a repeat.
SMILES,Tg IFNy HTS
CCN(C(=O)c1cn[nH]c1C1CCNC1)c1ccccc1 (stereo unspecified),2
CCc1noc(CC)c1C(=O)Nc1nc(CS(=O)(=O)c2ccc(C)cc2)cs1,-66
Cc1ccc(Cl)cc1NC(=O)Cn1ncc2c(N3CCN(c4ccccc4)CC3)ncnc21,31
CCc1nn(C)c(Cl)c1CN1CCCC1c1ccc(F)cc1 (stereo unspecified),12
C[C@@H]1CN([C@@H](C)CO)C(=O)Cc2cc(NC(=O)C3CCCCC3)ccc2O[C@@H]1CN(C)Cc1ccc(Cl)c(Cl)c1,-87*
CCOC(=O)c1noc2ncn(Cc3nc(-c4cccc(Br)c4)oc3C)c(=O)c12,1
CCOc1ccc(Nc2nc(-c3ccc(OC)cc3)nc3ccccc23)cc1,-43
COc1ccc(Oc2cccc(F)c2CNC(=O)c2ccc(OC)cc2)cc1,-88*
COc1ccccc1N1CCN(CCCNS(=O)(=O)c2ccc3[nH]c(=O)ccc3c2)CC1,3
COc1cccc(C(=O)NCCc2sc(-c3ccc(F)cc3)nc2C)c1OC,-10
O=C(/C=C/c1ccccc1)NC(=O)c1ccccc1O,-66
CCN1c2cc(C)ccc2-n2cccc2C12CCN(C(=O)Nc1cccc(SC)c1)CC2,-87*
COC(=O)CCC(=O)N1CCc2c([nH]c3ccccc23)C1c1ccc(SC)cc1 (stereo unspecified),57
O=C(c1ccco1)N1CCOCC2(CCN(c3ncccn3)C2)C1 (stereo unspecified),65
C[C@H]1CN([C@@H](C)CO)C(=O)c2cccc(NS(=O)(=O)c3ccc(F)cc3)c2O[C@H]1CN(C)Cc1ccc(Cl)c(Cl)c1,-78*
COc1cccc(CC(=O)N2CCC(N(C)C)CC2C(=O)O)c1 (stereo unspecified),-4
O=C1c2cc(Cl)ccc2-c2ccc(Cl)cc21,-9
O=C1CCCN1CC1CCN(C(=O)c2ccc(N3CC(O)C3)nc2)CC1,9
O=C(Nc1cccc(C(F)(F)F)c1)Nc1csc(Cc2ccsc2)n1,-93*
Cc1ccc(=O)n(CC(=O)N2CCC(C(=O)NCCc3ccc(Cl)cc3)C2)n1 (stereo unspecified),-7
O=C1c2cccc(O)c2C(=O)c2c(O)cccc21,12
O=C1CC2C(CCN2C(=O)c2cccc(Cl)c2)N1CC1CC1 (stereo unspecified),-7
CN(C)S(=O)(=O)c1ccc(CCC(=O)Nc2ccc3ncn(C)c3c2)cc1,10
CC(NCCc1ccc(O)cc1)C(O)c1ccc(O)cc1 (stereo unspecified),-3
Cc1ccc(Nc2nc(C(=O)Nc3c(C)cc(C)cc3C)nc3ccccc23)cc1,-60
SMILES,Tg IFNy HTS
O=C(c1cccc(F)c1)N1CCc2c([nH]c3ccccc23)C1c1ccc(Cl)cc1 (stereo unspecified),-53
CC(=O)Oc1ccc(CN2CCC(c3nc(C)c(C)c(N4CCOCC4)n3)CC2)cc1,2
Cc1nc(NCCc2cnccn2)cc(C2CCNCC2)n1,12
CCN1CCO[C@H]2CCN(C(=O)C3CC=CC3)C[C@H]21,21
C=CCOCc1nnc2n1CCN(Cc1cnn(C)c1)C2,-5
COC(=O)c1ccc(CSc2n[nH]c(-c3ccncc3)n2)o1,-19
Cc1nc(C)c2c(n1)CCN(C1CCOCC1)CC2,60
COc1cccc(NS(=O)(=O)c2cc3c4c(c2)CCN4C(=O)CC3)c1,-30
COc1ccc2c3c(n(C)c2c1)[C@@H](CO)N(C(C)=O)CC31CCN(C(=O)c2cnccn2)CC1,368
CCN(CC)CCN(Cc1ccc(-c2ccc(C(F)(F)F)cc2)cc1)C(=O)Cn1c(SCc2ccc(F)cc2)nc(=O)c2c1CCC2,-76*
CC(=O)Nc1ccc(NC(=O)Cn2c(=O)cc(C(=O)N3CCOCC3)c3ccccc32)cc1,8
CCCN1C(=O)CCc2cc(NC(=O)c3ccn(CC)n3)ccc21,96
CCN(CC)S(=O)(=O)c1ccc2c(c1)NC(=O)CO2,-5
CC(=O)c1ccc(F)cc1-c1ccc(C(C)N2CCOCC2)cc1 (stereo unspecified),-3
O=C(Cn1ncc2c(N3CCCCC3)ncnc21)NCc1ccncc1,-29
CC(=O)N1CCOCC2(CN(CC3CC3)CCO2)C1 (stereo unspecified),-12
O=C(Oc1cccc(C(F)(F)F)c1)c1cncc(C#Cc2ccccc2)c1,39
CCC1=NC2(CCC(C(=O)NCc3ccccc3)CC2)C(=O)N1CC1CC1 (stereo unspecified),7
CC/C=C/CC(=O)Nc1cccc(NC(=O)Cc2ccccc2)c1,-12
COC(=O)c1cc2n(n1)CCCN(C(=O)C(=O)Nc1ccc(F)cc1)C2,-1
CS(=O)(=O)N1CCn2cc(CN3CCCC3)nc2C1,11
O=C1CSc2ccc(C(F)(F)F)cc2N1Cc1ccc(Cl)cc1Cl,-67
Cc1ccc(-c2nnc(-c3nc(Nc4ccc(F)cc4)c4ccccc4n3)o2)cc1,149
Cc1cc(F)ccc1NC(=O)c1c(O)c2cccnc2n(-c2ccccc2)c1=O,-27
Cc1n[nH]c(C)c1Cc1ccc(NC(=O)c2nn3cccnc3c2Cl)cc1,78
SMILES,Tg IFNy HTS
CC(C)OCC(=O)Nc1cnn(CC(=O)Nc2ccc(F)cc2)c1,2
COc1cccc([C@H]2CN(C(=O)c3ccccc3)[C@@H]3CCN(C(=O)c4cnccn4)C[C@H]23)c1,-56
CCOc1ccc(Nc2nc(N)nc(CN3CCN(C)CC3)n2)cc1,31
CNC1(c2ccc(OC)cc2)Oc2ccccc2C(C#Cc2ccccc2)=C1C (stereo unspecified),-107*
Cc1cccc(Nc2nc(C(=O)NCc3ccc(N(C)C)cc3)nc3ccccc23)c1,-78*
Nc1nccnc1C(=O)Oc1ccccc1,21
CC(NC(=O)c1cc(-c2ccc(F)cc2)no1)c1nc2ccccc2n1C(C)C (stereo unspecified),-10
O=C(CSc1nc2ccccc2n1Cc1ccccc1)Nc1ccccn1,-6
CCn1c(NC(=O)CCn2nc(C)c(Cl)c2C)nc2ccccc21,-13
COc1ccc(NC(=O)CSc2nc3ccc(C)cc3cc2C#N)cc1,93
CCNC(=O)c1nc(Nc2ccc(CC)cc2)c2ccccc2n1,-49
COCC(=O)N1CC[C@H]2[C@H]1CCC(=O)N2c1ccccc1,-10
CC1CCN(S(=O)(=O)c2ccc3c(c2)CCC(=O)N3CC(=O)Nc2ccc(F)c(F)c2)CC1,-13
Cc1cccn2cc(-c3ccc(NC(=O)CNC(=O)c4ccccc4)cc3)nc12,61
CCc1ccc(NC(=S)Nc2ccc(Cl)cc2C(=O)c2ccccc2)cc1,-96*
Cc1ccc(C(=O)c2cc(O)c(O)c([N+](=O)[O-])c2)cc1,-80*!
Cc1ccc(S(=O)(=O)N(C)C[C@H]2Oc3cc(C#CC4CCCC4)ccc3S(=O)(=O)N([C@@H](C)CO)C[C@H]2C)cc1,-132*
CN(C)CC1(O)CCCN(Cc2ccccc2OCC(=O)O)CC1 (stereo unspecified),-13
O=C(c1ccccc1)N1CCc2c([nH]c3ccccc23)C1c1ccc(F)cc1 (stereo unspecified),-85*
